According to ChEMBL document CHEMBL1157539, “Thousands of chemical starting points for antimalarial lead identification” (Nature, 2010):

Experiments:
Type in all cases: functional
Plasmodium falciparum [1] = test: GSK_TCMDC: Inhibition of Plasmodium falciparum 3D7 in whole red blood cells, using parasite LDH activity as an index of growth. Test compounds present at 2uM
Plasmodium falciparum [2] = test: GSK_TCMDC: Inhibition of Plasmodium falciparum Dd2 in whole red blood cells, using parasite LDH activity as an index of growth. Test compounds present at 2uM
HepG2 = test: GSK_TCMDC: Percent inhibition of human HepG2 cell line. Test compounds present at 10uM.

SMILES	Inhibition (Plasmodium falciparum [1])	Inhibition (Plasmodium falciparum [2])	Inhibition (HepG2)
COc1ccc(CNCc2cccc(-c3csc(-c4nc5ccccc5[nH]4)c3)c2)cc1.O=C(O)C(F)(F)F	100%	22%	17%
NC(=O)C1CCN(Cc2cccc(-c3cccc(-c4nc5cc(C(F)(F)F)ccc5[nH]4)c3)c2)CC1.O=C(O)C(F)(F)F	100%	100%	16%
COc1ccc2nccc([C@@H](O)CN3CCC(NC(=O)c4cc5c(F)cc(F)cc5[nH]4)CC3)c2c1.CS(=O)(=O)O	100%	98%	33%
CN(C)c1nc2cc(-n3cnc4cc(-c5ccc(Cl)cc5)sc4c3=O)ccc2n1CCCN1CCCC1.O=C(O)C(F)(F)F	97%	73%	99%
NS(=O)(=O)c1cccc(-c2ccc3ncc(N4CCOCC4)nc3c2)c1	96%	74%	17%
COc1ccc(NC(=O)/C=C/c2ccc(Oc3ccccc3Cl)c([N+](=O)[O-])c2)cc1OCCN(C(C)C)C(C)C	99%	97%	31%
CCN(CC)S(=O)(=O)c1cc(-c2ccc(=O)n(CC(=O)c3ccc(C)cc3)n2)ccc1C	86%	66%	6%
Fc1ccc(-c2nc(NCc3cccc(C(F)(F)F)c3)nn2-c2cccc(C(F)(F)F)c2)cc1C(F)(F)F	90%	58%	2%
COc1cc(NC(=O)C(c2ccc(Cl)cc2)C(C)C)cc(OC)c1 (stereo not drawn)	99%	98%	5%
Br.CC(C)(C)c1ccc(Cn2c(=N)n(CC(=O)c3ccc(-c4ccccc4)cc3)c3ccccc32)cc1	98%	50%	63%
Cn1cc(C2CCN(CCCCCNC(=O)/C=C/c3ccc(Cl)c(Cl)c3)CC2)c2cc(O)ccc21	94%	0%	11%
Cc1cc(OCc2ccccc2)c(OCc2ccccc2)cc1C(O)CN(C)Cc1ccccc1.Cl (stereo not drawn)	96%	87%	14%
O=C(COc1ccccc1)NC1CCN(c2ccnc3cc(Cl)ccc23)C1.O=C(O)C(F)(F)F (stereo not drawn)	100%	35%	22%
O=[N+]([O-])c1ccccc1/C=N/Nc1ccnc2cc(Cl)ccc12	100%	89%	0%
NC(=O)c1ccc(NC(=O)CN(Cc2ccc(Cl)cc2)S(=O)(=O)c2ccccc2)cc1	90%	75%	2%
NC(=O)c1ccc(-c2ccc3ccnc(N)c3c2)cc1.O=C(O)C(F)(F)F	100%	98%	56%

SMILES	Inhibition (Plasmodium falciparum [1])	Inhibition (Plasmodium falciparum [2])	Inhibition (HepG2)
Cn1cncc1C(=O)NC1CCN(c2ccnc(Nc3ccc(F)cc3)n2)C1 (stereo not drawn)	97%	83%	2%
Cc1cccc(CNc2nc(C)cc(N[C@@H](CC(C)C)C(=O)NCc3cccc(F)c3)n2)c1.O=C(O)C(F)(F)F	91%	32%	13%
CC(NC(=O)c1ccc(O)c(-c2ccc(Cl)c(Cl)c2)c1)C(=O)NCCN1CCOCC1 (stereo not drawn)	87%	7%	2%
Cc1c(-c2cccc(Br)c2)[nH]c2nc(N)nc(N)c12	100%	61%	8%
Cn1cc(C2CCN(CCCCNC(=O)c3ccc(-c4ccc(C(F)(F)F)cc4)c(CO)c3)CC2)c2ccccc21	88%	16%	67%
Cc1ccc2[nH]c(-c3ccc(C=CC(=O)NC4CCN(Cc5ccccc5)CC4)cc3)nc2c1	100%	92%	9%
COc1ccccc1NC(=O)CSc1nc2cccnc2n1-c1ccccc1OC	94%	91%	0%
CCC(C)NCc1c(O)ccc2c(CNC(C)CC)c(O)ccc12.Cl (stereo not drawn)	100%	31%	14%
Cc1ccc(NCc2cccc(F)c2)cc1S(=O)(=O)N[C@@H]1CCN(C#N)C1	89%	83%	13%
C=C[C@H]1CN(CCCCCCC)CC[C@H]1CC(O)Cc1ccnc2cc(O)c(OC)cc12.O=C(O)C(=O)O (stereo partly drawn)	95%	59%	7%
Nc1cnc(C#Cc2cc3ncnc(N(CCN4CCOCC4)c4ccc(OCc5cccc(F)c5)c(Cl)c4)c3s2)cn1	87%	57%	0%
Br.CCC(C)Oc1ccc(CCCON2C(N)=NC(N)=NC2(C)C)cc1 (stereo not drawn)	92%	95%	65%
Cc1onc(-c2ccccc2)c1-c1nc(NCc2ccccc2Cl)no1	99%	92%	2%
Cc1ccc(C(C)C)c(Oc2cnc(NC(CO)c3ccccc3)nc2N)c1 (stereo not drawn)	95%	0%	27%
Cc1ccc2[nH]c(Nc3ccc(Nc4nc5cc(C)ccc5[nH]4)c(C)c3)nc2c1	99%	94%	12%
